“And” between values parts separate entries of the source, which are not always exact repeats. Identical values can stand only once. Inconclusive results are not listed. A call without a number means that no potency is given here. Unmarked numbers belong to inactive results. The source made the active and inactive calls. Calls follow the shape of the dose curve; as a rule, active = well fitted activation curve with a large enough effect in the repeat runs; inconclusive = weak or mixed curves; inactive = no such curve, though single readings can be large or run the other way.
Biological target: Nuclear receptor subfamily 1 group I member 3 (Homo sapiens) (UniProt Q14994)
Assay: qHTS assay to identify small molecule agonists of the constitutive androstane receptor (CAR) signaling pathway (AID 1224839); also: nearly all actives have a fitted effect of over 15% in size;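 as to activation: HepG2 cells stably carrying human CAR and a CYP2B6 luciferase reporter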
Details: HepG2 hCAR CYP2B6-luciferase, agonist mode, 24 h; series mostly up to 92.4 µM
Source text: National Center for Advancing Translational Sciences [NCATS] NIH Chemical Genomics Center [NCGC] U.S. Environmental Protection Agency [EPA] National Institutes of Environmental Health Sciences [NIEHS] National Toxicology Program [NTP] Assay overview: The constitutive androstane receptor (CAR) is a nuclear receptor which regulates multiple drug metabolizing enzymes (DMEs) and transporters. Activating CAR will generally increase the transcription and subsequent translation of CYP2B6 and CYP3A4. These two DMEs represent about 50% of the drug metabolizing potential in the body. […] Recently, there have also been studies performed indicating CARs role in energy metabolism and cancer therapy. Therefore, inducing CARs activity could have a potential effect on diabetes and cancer. Identifying environmental toxins and compounds which modulate CAR, through the use of the Tox21 10K compound collection, will be an important step in determining the toxicity and potential therapeutic effects these factors will have on the human body.
Assay Protocol Summary: A double-stable (hCAR and CYP2B6-2.2kb) transfected cell line, derived from human hepatoma (HepG2) cells, was utilized for the duration of the quantitative high-throughput screens. The HepG2-CYP2B6-hCAR cells suspended in DMEM culture medium supplemented with 10% FBS, 5 ug/mL blasticidin, 0.5 mg/mL geneticin, 100 U/mL penicillin and 100 ug/mL streptomycin were dispensed at 2500 cells/4 uL/well in 1536-well white solid bottom plates using a Multidrop Combi. After the assay plates were incubated at 37 C/5% CO2 for 4 hrs, 23 nL of compounds at 15 concentrations (from 5-48 columns) or positive control (from 1 to 4 columns) were transferred to the assay plates using a Pintool station. One uL of PK11195, was added using a Flying Reagent Dispenser to generate a final concentration of 0.75 uM PK11195 inside each well. After a 24 hr incubation period at 37 C/5% CO2, four uL of ONE-Glo reagent was added into the assay plates using a Flying Reagent Dispenser. After a 30 min incubation period at room temperature, the luminescence intensity in the assay plates was measured using a ViewLux plate reader.
Potency is read from the fitted curve at half-maximal effect.

Nuclear receptor subfamily 1 group I member 3 (Homo sapiens), sequence (Q14994 whole entry, looked up): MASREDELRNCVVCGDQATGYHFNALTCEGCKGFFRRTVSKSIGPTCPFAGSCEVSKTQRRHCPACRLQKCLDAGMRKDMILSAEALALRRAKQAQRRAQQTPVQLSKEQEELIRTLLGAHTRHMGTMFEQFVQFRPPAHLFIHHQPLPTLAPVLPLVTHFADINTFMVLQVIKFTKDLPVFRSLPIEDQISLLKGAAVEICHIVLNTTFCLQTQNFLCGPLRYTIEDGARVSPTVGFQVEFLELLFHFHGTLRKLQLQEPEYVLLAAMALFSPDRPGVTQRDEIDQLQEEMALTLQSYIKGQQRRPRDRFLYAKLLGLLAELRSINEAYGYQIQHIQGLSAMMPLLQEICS

Structure (SMILES) | Potency | activation
COc1ccc(C(O)(c2cncnc2)C2CC2)cc1 (stereo not given) | inactive | 
CCCC[N+]1(C)[C@@H]2CC(OC(=O)[C@H](CO)c3ccccc3)C[C@H]1[C@@H]1O[C@@H]12 (stereo not given in full) | inactive | 
NCCc1cc(O)c(O)cc1O | inactive | 
Nc1c(Br)cc(Br)c2c1C(=O)c1ccccc1C2=O |  | 7.31% [at 19 µM]
O=S(=O)(c1ccccc1)c1ccccc1 | inactive | 
SCc1ccccc1 | inactive | 
C=CCOCC1CO1 (stereo not given) | inactive | 
CCCCCBr | inactive | 
CCCC(C)(COC(N)=O)COC(=O)NC(C)C (stereo not given) | inactive | 
CCc1cnc(C2=NC(C)(C(C)C)C(=O)N2)c(C(=O)O)c1 (stereo not given) | inactive | 
Nc1cc(Cl)cc(C(=O)O)c1Cl | inactive | 
CC(Oc1cccc(Cl)c1)C(=O)O (stereo not given) | inactive | 
CCC(C)Cl (stereo not given) | inactive | 
CC(C)C1(C)N=C(c2ncccc2C(=O)O)NC1=O (stereo not given) | inactive | 
N#CC1(N=NC2(C#N)CCCCC2)CCCCC1 | inactive | 
C[CH2][Hg][S]c1ccccc1C(=O)O | inactive | 
CCOc1cccc(C2(N3CCN(c4ccccc4)CC3)CCC(C)CC2)c1 (stereo not given) | inactive | 
CC(=O)NNc1ccccc1 | inactive | 
O=P(OCC(Br)CBr)(OCC(Br)CBr)OCC(Br)CBr (stereo not given) | inactive | 
N#CC(C#N)=Cc1ccc(O)c(O)c1 | inactive | 

Structure (SMILES) | Potency | activation
CCCCC(CC)COC(=O)c1c(Br)c(Br)c(Br)c(Br)c1C(=O)OCC(CC)CCCC (stereo not given) | inactive | 
CCC1(CC)C(=O)NC(=O)NC1=O | inactive | 
CCCC1CCCCN1 (stereo not given) | inactive | 
Clc1ccc(Cl)c(Cl)c1 | inactive | 
CC(C)(C#N)C(C)(C)C#N | inactive | 
CC(C)(C)c1ccc(CCOc2ncnc3ccccc23)cc1 | inactive | 
Nc1cccc2ccccc12 | 30.8 µM (active) and 61.1 µM (active) | 
CC(C)CCCCCCCOC(=O)c1ccccc1C(=O)OCCCCCCCC(C)C | inactive | 
CCCCCCCCCCCC[N+](C)(C)CCOc1ccccc1 | inactive | 
CCCCCCCCCCCCN(C)C | inactive | 
CCCCOC(=O)CCC(=O)OCCCC | inactive | 
CNC(=O)Oc1cccc(N=CN(C)C)c1 | inactive | 
CC(C)(C)OOC(C)(C)CCC(C)(C)OOC(C)(C)C | inactive | 
CC(C)CCON=O | inactive | 
Clc1ccc2ccccc2c1 | inactive | 
CCOC(=O)NC(O)C(Cl)(Cl)Cl (stereo not given) | inactive | 
O=C1c2ccccc2C(=O)N1SC(Cl)(Cl)Cl | inactive | 
COP(=O)(OC)OC(Br)C(Cl)(Cl)Br (stereo not given) | inactive | 
CCOC(=O)C1OC1(C)c1ccccc1 (stereo not given) | inactive | 
C#C[C@]1(O)CC[C@H]2[C@@H]3CCC4=CC(=O)CCC4=C3C=C[C@@]21CC | inactive | 

From PubChem BioAssay (Tox21)
